TDP1 block – blocks human tyrosyl-DNA phosphodiesterase 1; Q9NUW8; recombinant TDP1, AlphaScreen DNA substrate cleavage; Potency, µM (doses to about 130 µM), without a hit: top-dose activity change, negative = inhibition, usual class: inhibitors; actives 0.28% (n = 350,000); AID 485290; further: nearly all actives have a fitted effect of over 40% in size
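Steps: enzyme plus compound, 15 min RT; add biotin/phosphotyrosine-FITC oligonucleotide (15 nM final), react 5 min; add donor/acceptor beads (10 ug/ml final), 10 min; read AlphaScreen. Tdp1 at 1 nM final.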
VDR inh – blocks the human vitamin D receptor; Potency, µM, for inactives: max response, negative = inhibition, usual class: inhibitors; actives 0.93% (n = 400,000); VDR-SRC2-3 peptide fluorescence polarization, 2 h
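VDR–SRC2-3 interaction, FP format. Cmpds 23 nl via pintool, brief spin, 2 h ambient incubation.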
DT40 TDP1 no CPT – qHTS for Inhibitors of human tyrosyl-DNA phosphodiesterase 1 (TDP1): qHTS in cells in absence of CPT. DT40 Tdp1-/- hTDP1 cells, no CPT, ATP luminescence, 48 h. Potency, µM (top dose mostly 46.2 µM), for inactives: at the top dose activity change, negative = growth inhibition, usual class: inhibitors. actives 15% (n = 420,000); further: nearly all actives have a fitted effect of over 55% in size
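Chicken DT40 Tdp1-/- cells complemented with human TDP1, screened without camptothecin (DMSO vehicle only), 400 cells/well. Compounds pin-transferred, cells incubated at 37 °C for at least 48 hr. Growth read as ATP-dependent luminescence (CellTiter-Glo, 30 min at RT).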
DT40 TDP1 CPT – DT40-hTDP1 cell growth loss with CPT | chicken DT40 Tdp1-/-;hTDP1 cells + 20 nM CPT, ATP luminescence, 48 h | Potency, µM (highest dose often 46.2 µM), for the others: at the highest dose activity change, negative = growth inhibition, actives largely listed as inhibitors | actives 12% (n = 420,000) | AID 686979; further: nearly all actives have a fitted effect of over 55% in size
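Cell growth measured by CellTiter-Glo luminescence after a minimum 48 h, 37 C compound exposure with 20 nM CPT in Tdp1-knockout DT40 cells stably expressing hTDP1, seeded 400/well; qHTS titration format.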
PLK1 PBD block – PLK1 (human) polo-box domain binding inhibition; Potency, µM, for inactives: max response, negative = inhibition, actives largely listed as inhibitors; Plk1 PBD binding of FITC phosphopeptide, fluorescence polarization; actives 2.8% (n = 360,000); P53350; further: series mostly up to about 57 µM; nearly all actives have a fitted effect of over 65% in size
Target sequence (P53350 whole entry, looked up, the tested form may be a part): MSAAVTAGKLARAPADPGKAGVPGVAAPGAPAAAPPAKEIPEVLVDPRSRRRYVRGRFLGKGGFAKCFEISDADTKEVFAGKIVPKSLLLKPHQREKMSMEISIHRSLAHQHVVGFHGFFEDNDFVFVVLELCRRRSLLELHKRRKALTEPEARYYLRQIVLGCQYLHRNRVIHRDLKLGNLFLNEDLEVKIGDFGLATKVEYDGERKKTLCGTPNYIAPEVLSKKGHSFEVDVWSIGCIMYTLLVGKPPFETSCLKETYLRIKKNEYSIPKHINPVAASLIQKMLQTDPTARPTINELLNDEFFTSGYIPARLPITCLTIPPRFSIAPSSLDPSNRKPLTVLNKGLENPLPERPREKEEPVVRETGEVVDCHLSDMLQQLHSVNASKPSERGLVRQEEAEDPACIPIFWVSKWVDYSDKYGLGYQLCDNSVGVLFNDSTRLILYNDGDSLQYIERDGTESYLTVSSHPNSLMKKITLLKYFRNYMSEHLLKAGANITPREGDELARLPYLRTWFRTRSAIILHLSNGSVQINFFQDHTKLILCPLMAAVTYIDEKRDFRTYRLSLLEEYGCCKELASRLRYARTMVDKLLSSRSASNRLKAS
GCN5L2 inh – inhibitors of human GCN5L2 histone acetyltransferase; Q92830; GCN5L2 HAT assay, ThioGlo1 CoA-SH fluorescence; Potency, µM (top dose mostly 58.9 µM), for inactives: at the top dose activity change, negative = inhibition, usual class: inhibitors; actives 0.21% (n = 390,000); AID 504327
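Titration-based screen in which CoA formation is detected via maleimide probe ThioGlo1 (50uM) turning fluorescent on thiol reaction; substrates H3(1-25) 75uM and acetyl-CoA 70uM, GCN5L2 20nM, 20 min incubation at room temperature.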
Active calls of the source: *; ? = inconclusive; . = not tested or not shown; ! = not active in a repeat; [ ] = remark or other dose. This is a sample that favours compounds with a hit; in the whole collection about 18% have one here. The call rests on the fitted dose curve; in most records, active means well fitted curve in the direction sought with a large enough effect; inconclusive means small, poorly fitted or top-dose-only effect, or another doubt; inactive means no such curve, though single readings can be large; an effect the other way counts as inactive or inconclusive. On the % scale 0 is the no-effect control and ±100 the full control effect; potency means the concentration at half of the fitted maximal effect.

SMILES	TDP1 block	VDR inh	DT40 TDP1 no CPT	DT40 TDP1 CPT	PLK1 PBD block	GCN5L2 inh
CCCCON1C(=O)c2cccc3cccc(c23)C1=O	35.5µM*	-4.9%	?	11.9%	-4.5%	-16.7%
O=C(N/N=C/c1ccc([N+](=O)[O-])o1)c1cc(-c2ccncc2)nc2ccccc12	-4.0%	-8.8%	3.16µM*	7.08µM*	-10.2%	?
CSc1nn(CC(=O)Nc2ccc(C)cc2C)c(N)c1S(=O)(=O)c1ccc(Cl)cc1	10.0%	3.6%	?	?	.	-9.1%
Cn1nnc2c(NCCc3ccccc3)ncnc21	2.6%	8.6%	-18.2%	-20.2%	.	0.3%
CCOC(=O)c1c(NC(=O)c2ccc(S(=O)(=O)N(C)C3CCCCC3)cc2)sc2c1CCN(C(C)C)C2	2.6%	-2.1%	7.31µM*	11.6µM*	.	1.4%
Cc1ccc(C)c(S(=O)(=O)NCc2ccc(C(=O)N3CCCCCC3)cc2)c1	-5.3%	6.9%	23.1µM*	?	-3.1%	0.5%
C=CCOc1ccc(/C=C2\SC(N)=NC2=O)cc1OC	.	5.8%	-19.1%	?	9.4%	1.7%
Cc1cc(-c2nnc3n2CCCCC3)c(C)n1-c1ccccc1	3.3%	-0.4%	16.4µM*	?	-0.2%	0.8%
O=C1N(Cc2cccc(Cl)c2)C[C@@H]2C[C@@H](c3cccn3-c3cccnc3)N3CCC[C@@]123	7.7%	7.7%	20.6µM*	?	-7.1%	?
[O-][n+]1cccc(CO)c1	3.2%	3.4%	1.3%	22.2%	.	-4.2%
C=C1N(c2ccccc2)C(=O)OC1(C)C	1.8%	-3.4%	-1.1%	-1.4%	-8.0%	32.7%
CN(c1ccccc1)S(=O)(=O)c1ccc(Cl)c(C(=O)OCC(=O)c2c(N)n(C)c(=O)n(C)c2=O)c1	.	-3.8%	?	23.1µM*	-8.1%	.
COc1cc(CNC(=O)c2ccc3c(c2)c(C)c(C)n3Cc2cccc(C)c2)cc(OC)c1OC	10.5%	10.6%	8.2µM*	18.4µM*	.	13.7%
CCCCN(CCC(=O)O)c1ccc(/C=C/c2ccnc3ccccc23)cc1	.	.	15.8µM*	5.62µM*	.	.
OC[C@@H](O)[C@@H](O[C@H]1O[C@H](CO)[C@@H](O)[C@H](O)[C@H]1O)[C@H](O)[C@@H](O)CO	5.8%	2.4%	3.7%	-0.3%	3.6%	0.9%
COc1cccc(CC(=O)Nc2ccc(N3CCOCC3)c(S(=O)(=O)Nc3ccccc3OC)c2)c1	.	-4.1%	-14.3%	-16.0%	?	.
CCn1c(CCc2ccccc2)nc2ccccc21	.	5.6%	?	?	-8.8%	-1.9%
COc1ccc(-c2cc(C3C4C=CCC(C)C4C(=O)N3Cc3ccccc3)ccc2F)cc1 (stereo not given)	5.0%	-14.7%	.	.	.	.
Cc1c(NC(=O)Nc2ccc(C#N)cc2)c(=O)n(-c2ccccc2)n1C	-2.1%[12.3 µM]	-5.0%	-13.9%	2.1%	?	11.7%
Cc1cccc(OCCCCc2c(C)n[nH]c2C)c1C	9.3%	-4.3%	?	11.6µM*	-0.4%	-6.1%
CCCN1CCC(=O)N(C(CSc2ccc(Br)cc2)c2ccccc2)CC1 (stereo not given)	3.8%	-9.2%	.	.	.	.
COc1cc(OC)cc(C2=Cc3ccccc3C(CC(C)=O)N2c2ccc(C#CCCO)cc2)c1 (stereo not given)	.	.	?	20.6µM*	-0.5%	.
N#CCSc1nc2c(cc1C#N)CCCC2	-1.0%	-18.1%	?	-16.8%	-12.8%	-0.5%
O=S1(=O)CCOCCCN1Cc1ccccc1Br	.	-0.1%	-27.7%	29.1µM*!	-0.8%	-0.2%
CCn1cc(-c2cc(C(=O)O)c3ccccc3n2)c(C)n1	3.8%	-3.3%	1.7%	3.6%	-1.8%	-5.1%
SMILES	TDP1 block	VDR inh	DT40 TDP1 no CPT	DT40 TDP1 CPT	PLK1 PBD block	GCN5L2 inh
CCc1ccccc1-n1c2c(cc(-c3nc(-c4ccc(Cl)cc4)cs3)c1=O)C(=O)CC(C)(C)C2	4.5%	-5.0%	-22.6%	-12.4%	.	3.5%
Cc1ccc(CN2C[C@@H](Sc3nc(C)cc(C)n3)C[C@H]2C(=O)N2CCN(c3ccccc3F)CC2)cc1	.	.	?	-10.8%[9.04 µM]	.	.
COc1cc(CCC(=O)OCC(=O)Nc2ccc(F)c(F)c2)cc(OC)c1OC	.	-18.5%	-11.1%	-4.2%	-10.5%	-0.7%
CC(C)(C)OC(=O)N1CCN(C(=O)OCC2c3ccccc3-c3ccccc32)CC1C(=O)O (stereo not given)	.	3.4%	?	23.1µM*	-11.7%	.
COc1ccc(C(=O)NCC(c2cccnc2)N2CCN(c3ccccc3)CC2)cc1OC (stereo not given)	5.2%	-6.3%	-21.0%	?	-10.7%	-3.3%
CCc1ccc(NC(=O)c2cc(S(=O)(=O)N3CCCC3)c[nH]2)cc1	.	11.1%	23.1µM*	?	-1.5%	-1.0%
Cc1ccc(-c2cccc(C3CC=CC4C3C(=O)N(Cc3ccccc3)C4c3ccc4ccccc4c3)c2)cc1 (stereo not given)	5.0%	-14.7%	13µM*	18.4µM*	-24.4%	-3.3%
CCc1ccc(Nc2ncc3c(n2)CC(c2ccc(OC)cc2)CC3=O)cc1 (stereo not given)	3.1%	4.4%	16.4µM*	?	-7.0%	48.2%
COc1ccc(-c2cc([C@H]3[C@@H]4C=CCC[C@@]4(C)C(=O)N3Cc3ccccc3)ccc2F)cc1	-1.2%	-12.8%	25.9µM*	?	-8.3%	-6.6%
CN1CC=C2C(C#N)=C(N)C(C#N)(C#N)[C@H](c3cccs3)[C@H]2C1	0.0%	?	14.6µM*	?	21.2µM*	-5.4%
CCOC(=O)C(CC(=O)O)NCc1ccco1 (stereo not given)	8.4%	-21.4%	-4.1%	-3.4%	-4.2%	-3.1%
COCCn1c(C)cc(C(=O)CSc2nc3ccccc3s2)c1C	-4.5%	-14.9%	18.4µM*	13µM*	-1.2%	-8.3%
COc1cccc(CCNC(=O)c2cnc3sc(N4CCOCC4)nn3c2=O)c1	-1.0%	10.9%	?	-25.9%	.	-3.3%
COc1ccccc1-c1nnc(Sc2nc([N+](=O)[O-])nn2C)o1	2.0%	-2.0%	16.4µM*	?	-1.4%	0.1%

Source: PubChem (National Center for Advancing Translational Sciences (NCATS))
